These results are taken from PubChem BioAssay (NCATS).

The test system of one assay is CRL-7250. Kind of assay: Cytotoxic Profiling of Annotated Libraries Using Quantitative High-Throughput Screening (AID 1296008). Also: nearly all actives have a fitted effect of over 60% in size. Particulars: Five cell lines viability, CellTiter-Glo ATP luminescence, 48-72 h; max response: stronger effect = lower value. A digest of the protocol:
(§1)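 Compounds were pin-transferred onto cells and incubated 48 or 72 hr at 37 degree Celsius, 95% humidity. CellTiter-Glo was added, plates sat 10 min at room temperature, then ATP-coupled luminescence was imaged as the viability read-out.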
(Cellular ATP, detected with luciferase, serves as a proxy for viable cell number.)

The next assay has as its system HEK293. Described as above. The following applies: Five cell lines viability, CellTiter-Glo ATP luminescence, 48-72 h; max response: stronger effect = lower value. Put shortly:
as §1

Several values for one entry are separate records, joined by “and”; a condition that tells them apart may be missing. Equal values may be shown once. Records with an inconclusive call do not appear. Some structures have more than one record in an assay (separate samples or runs), and their calls can disagree. Unmarked numbers belong to inactive results. Activity calls are given as the source filed them. Calls follow the shape of the dose curve; as a rule, active = well fitted inhibition curve with a large enough effect; inconclusive = small, poorly fitted or top-dose-only effect; inactive = flat fitted curve, though single readings scatter.
% is scaled to controls: 0 for no effect and ±100 for the full control effect; potency is read from the fitted curve at half-maximal effect.

For `CN(C1CCc2c(c3ccccc3n2CC(=O)O)C1)S(=O)(=O)c1ccc(F)cc1` (stereo unspecified), in the assay with CRL-7250, the max response is 3.48% and -10.1%; the result was inactive. In addition, in the assay with HEK293, the max response was -3% and -8.76%; the call was inactive.

As to `CCOc1ccccc1OCCNC(C)Cc1ccc(OC)c(S(N)(=O)=O)c1` (stereo unspecified), in the assay on CRL-7250, the max response is 3.17% and the call was inactive. Besides, the max response in the assay on HEK293 was -25.2%.

Turning to `CC=C1NC(=O)[C@H]2CSSCCC=C[C@H](CC(=O)N[C@H](C(C)C)C(=O)N2)OC(=O)[C@H](C(C)C)NC1=O`, in the assay with CRL-7250, the Potency is 0.0187 µM (active).

On to `COc1ccc(CC2c3cc(OC)c(OC)cc3CC[N+]2(C)CCC(=O)OCCCCCOC(=O)CC[N+]2(C)CCc3cc(OC)c(OC)cc3C2Cc2ccc(OC)c(OC)c2)cc1OC` (stereo unspecified), for which the max response with CRL-7250 is -0.557%.

Consider `C=CC(=O)N1CCC[C@@H](n2nc(-c3ccc(Oc4ccccc4)cc3)c3c(N)ncnc32)C1`, for which the max response in the assay on CRL-7250 is 2.95%.

Turning to `COc1ccc2c(OCc3nnc4ccc(-c5ccccc5)nn34)ccnc2c1`, the max response in the assay on CRL-7250 was -1.03%. Further, the outcome in the assay with CRL-7250 and with HEK293 was inactive.

Regarding `Cc1cc(C(=O)N2CCN(c3cccc(Cl)c3)CC2)n(-c2ccccc2)n1`, the Potency is 4.69 µM (active) and 5.8 µM (active) in the assay on CRL-7250; 526 nM (active) and 1.46 µM (active) with HEK293.

Take `CC(C)CC(=O)Nc1n[nH]c2c1CN(C(=O)C1CCN(C)CC1)C2(C)C`: in the assay on CRL-7250, the Potency is 1.48 µM (active) and the max response is -90.6%. Besides, the Potency with HEK293 was 372 nM (active) and 326 nM (active).

For the molecule `CC(C)[C@H](C(=O)Nc1ccc(C(=O)NO)cc1)c1ccccc1`, in the assay on CRL-7250, the Potency is 4.18 µM (active).

For the molecule `CNc1nccc(-c2cccnc2Oc2cc(C(=O)Nc3cccc(C(F)(F)F)c3)ccc2C)n1`, in the assay on CRL-7250, the Potency was 7.31 µM (active).

As for `CCC(=C(c1ccccc1)c1ccc(OCCN(C)C)cc1)c1ccccc1`, the max response in the assay on CRL-7250 is 3.45%.

Take `CC1(C)CCC(c2ccc(Cl)cc2)=C(CN2CCN(c3ccc(C(=O)NS(=O)(=O)c4ccc(N[C@H](CCN5CCOCC5)CSc5ccccc5)c(S(=O)(=O)C(F)(F)F)c4)cc3)CC2)C1`: the max response in the assay on CRL-7250 was 3.93%.

With `C=C1C(=CC=C2CCCC3(C)[C@@H]([C@H](C)C=CC=CC(O)(CC)CC)CC[C@@H]23)C[C@@H](O)C[C@@H]1O` (stereo partly specified), the max response with CRL-7250 is 4.9%.

`Cn1c2cc(S(C)=O)sc2c2cnn(Cc3cccc(N)c3)c(=O)c21` (stereo unspecified): the max response in the assay with CRL-7250 is 0.238%.

Turning to `COc1cccc(Nc2c(C(N)=O)cnc3c(C)cc(S(=O)(=O)c4cccc(C(=O)N(C)C)c4)cc23)c1`, in the assay on CRL-7250, the max response is -20.3% and the molecule was classed as inactive. The Potency with HEK293 is 12.9 µM (active).

Consider `Nc1nc(-c2nn(Cc3ccccc3F)c3ncccc23)nc(N)c1N1CCOCC1`, for which the max response is -1.46% in the assay on CRL-7250 and -2.05% in the assay on HEK293.

As for `C=C1C(=CC=C2CCC[C@]3(C)[C@@H]([C@H](C)C=C[C@H](C)C(C)C)CC[C@@H]23)C[C@@H](O)C[C@@H]1O`, the max response with CRL-7250 is -0.207%.

As for `Cc1ccc(NC(=O)C2(c3ccc4c(c3)OC(F)(F)O4)CC2)nc1-c1cccc(C(=O)O)c1`, in the assay on CRL-7250, the Potency is 0.187 µM (active) and the max response is -5.91%. Also, in the assay with HEK293, the Potency was 0.0372 µM (active) and the call was inactive.

With `Cc1ccc(C(=O)Nc2cccc(C(F)(F)F)c2)cc1-c1ccc2nc(NCCN3CCOCC3)ncc2c1`, the Potency in the assay on CRL-7250 was 4.18 µM (active) and 7.31 µM (active).

In the case of `COc1cccc2nc(-c3cccs3)nc(NN3C(=O)C=C(C)C3=O)c12`, the Potency in the assay on CRL-7250 was 2.09 µM (active) and 6.51 µM (active); in the assay with HEK293 it was 418 nM (active) and 517 nM (active).

Consider `CC(O)C1C(=O)N2C(C(=O)O)=C(SC3CNC(C(=O)N(C)C)C3)C(C)C12` (stereo unspecified), for which the max response in the assay on CRL-7250 was -9.97% and 0.421%; with HEK293, -5.51% and 0.11%.

For `Cc1c(C)n(Cc2ccc(-c3ccccc3C(=O)O)cc2)c2ccc(C(=O)N[C@@H](C)c3ccc([N+](=O)[O-])cc3)cc12`, in the assay on CRL-7250, the max response was 0.704% and the call was inactive. Moreover, in the assay with HEK293, the max response was -2.51% and the molecule was classed as inactive.

Regarding `CC[C@H](CO)Nc1nc(NCc2ccccc2)c2ncn(C(C)C)c2n1`, the Potency in the assay with CRL-7250 is 26.4 µM (active).

With `CC1(O)CC(c2nc(-c3ccc4ccc(-c5ccccc5)nc4c3)c3c(N)nccn23)C1` (stereo unspecified), in the assay with CRL-7250, the Potency is 11.8 µM (active) and the max response was -9.35%. The Potency in the assay on HEK293 was 4.69 µM (active).

With `CN[C@H]1CCc2cc(OC)c(OC)c(OC)c2-c2ccc(OC)c(=O)cc21`, the Potency in the assay with CRL-7250 is 0.0148 µM (active); in the assay with HEK293, 0.0015 µM (active).

Take `CNC(=O)c1ccc(-c2cnc3ncc(Cc4ccc5ncccc5c4)n3n2)cc1F`: in the assay on CRL-7250, the max response was -2.64% and the molecule was called inactive. Moreover, the outcome in the assay with HEK293 was inactive.

As for `CCNC(=O)Nc1ccc2ncc(Nc3ccc(C)cc3)nc2n1`, in the assay with CRL-7250, the max response was -2.45% and the molecule was called inactive. For the same molecule, in the assay on HEK293, the max response is 1.18% and 1.8%.

In the case of `O=C(CCCCCCC(=O)Nc1ccc([C@H]2O[C@@H](CSc3nc(-c4ccccc4)c(-c4ccccc4)o3)C[C@@H](c3ccc(CO)cc3)O2)cc1)NO`, the Potency is 18.7 µM (active) with CRL-7250; 14.8 µM (active) and 18.4 µM (active) in the assay on HEK293. In addition, the max response in the assay with CRL-7250 is -17.1%.

Take `O=C1CCC[C@@H]2[C@H]3CCC[N+]4([O-])CCC[C@@H](CN12)[C@@H]34` (stereo partly specified): in the assay on CRL-7250, the max response is 2.61% and the molecule was called inactive. Also, in the assay on HEK293, the max response was 0.171%.
